KCNH2 3.1 block – blocks the human KCNH2 3.1 channel isoform; U2OS KCNH2 3.1, thallium flux FluxOr; stronger effect = lower value; activity change, % (tested at about 1.8 µM); actives 0.95% (n = 340,000); AID 720553;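 active = maximum activity change below -70%; inconclusive = maximum activity change from -70% to -50%; inactive = maximum activity change above -50%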;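 note: thallium influx rate constant from kinetic fluorescence after stimulation buffer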
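FluxOr-based Tl+ influx in U2OS cells transduced with KCNH2 3.1 virus; rate constants normalized to DMSO controls.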
TRPV1 agonist – activates the human vanilloid receptor TRPV1. Q8NER1. TRPV1-expressing cells, Fluo-8 calcium influx, agonist mode. activation, % at 8.33 µM. actives 0.19% (n = 320,000); in the data active = activation above about 80%; inconclusive = between about 30% and that limit
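Cells expressing TRPV1 were dye-loaded with Fluo-8 and read kinetically: 10 s baseline, 3 min after compound (agonist portion), then 2 min after EC20 capsaicin (allosteric enhancer portion). Calcium-bound dye fluorescence at 480/520 nm.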
TRPV1 PAM – enhances activation of the human vanilloid receptor TRPV1; Q8NER1; TRPV1-expressing cells, Fluo-8 calcium influx, capsaicin EC20 potentiation; potentiation, % at 8.33 µM; actives 0.02% (n = 320,000); AID 540277; in the data active = potentiation above about 80%; inconclusive = between about 30% and that limit
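TRPV1-expressing cells were cultured overnight at 35.5C and loaded with Fluo-8 calcium dye for 40 to 90 min at room temperature. After a 10 s baseline, compound was added and calcium influx was read kinetically for 3 min (ex 480/em 520 nm).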
KCNH2 WT inh – inhibitors of human wildtype KCNH2 potassium channel; AID 720551; activity change, % at 1.84 µM; actives 0.37% (n = 340,000); U2OS, BacMam KCNH2, thallium flux FluxOr; stronger effect = lower value; Q12809;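 active = maximum activity change below -70%; inconclusive = maximum activity change between -70% and -50%; inactive = maximum activity change above -50%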
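U2OS cells were transduced with wild-type KCNH2 virus (2.03 x 10^8 / mL) for 4 h at room temperature, then cultured overnight at 37 C. Thallium flux was read with FluxOr dye. Rate constants were normalized to DMSO controls.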
Each line names hits and unclear results; the compound was inactive in the other large screens; ! = a repeat was not active. Hits are enriched below; roughly 1.2% of the tested compounds scored in any of these assays.

Cc1csc(=O)n1CCC(=O)OCc1nnc(-c2ccccc2Cl)o1	KCNH2 WT inh -85.5 (no result: TRPV1 agonist, TRPV1 PAM)
Nc1nc2ccccc2n1CCOc1ccc(Cl)cc1	KCNH2 3.1 block -84
Cc1ccc(C(=O)O/N=C\c2ccc(N3CCCCC3)c([N+](=O)[O-])c2)cc1	KCNH2 3.1 block -77
Cc1cccc(N2CCN(C(=O)N3CCOCC3)CC2)c1C	none
O=C(COC(=O)c1cc(S(=O)(=O)N2CCOCC2)ccc1O)Nc1cc(S(=O)(=O)N2CCCC2)ccc1Cl	KCNH2 3.1 block -193.9, TRPV1 PAM inconclusive, KCNH2 WT inh -146.5
Cc1ccc(C(=O)N2CCN(c3ccc(NC(=O)COc4ccccc4C)cc3)CC2)cc1	KCNH2 3.1 block -95.1, KCNH2 WT inh -133.6
CN(C)CCC(=O)N1C/C(=C/c2ccccc2)C(=O)/C(=C\c2ccccc2)C1	KCNH2 3.1 block -72.3 (no result: TRPV1 agonist, TRPV1 PAM)
Cc1ccc(N(CC2=NCCN2)c2cccc(O)c2)cc1	KCNH2 3.1 block -79.7!
OCCOCCNc1ncnc2nc[nH]c12	KCNH2 3.1 block -207.2
COc1ccc(/C=C/C(=O)NCCCN2CCOCC2)cc1	none
CN(C)S(=O)(=O)Nc1ccc(Cc2ccncc2)cc1	none (no result: TRPV1 agonist, TRPV1 PAM)
O=C(Nc1ccccc1NC(=O)c1ccccc1F)c1ccccc1F	KCNH2 WT inh -89
COc1ccc(NC2CCCN(C(=O)CCOc3ccccc3)C2)cc1 (stereo not drawn)	TRPV1 agonist 82
COc1ccc(-c2[nH]ncc2CN2CCN(c3ccc(F)cc3)CC2)cc1	none
CCN(CC)S(=O)(=O)c1cc(NC(=O)Cc2ccc(S(=O)(=O)N3CCOCC3)s2)ccc1Cl	none (no result: TRPV1 agonist, TRPV1 PAM)
C=CCn1c(=O)/c(=C/c2ccc(Cl)cc2)s/c1=C(\C#N)c1nnc2n1CCCCC2	KCNH2 3.1 block -87.1 (no result: TRPV1 agonist, TRPV1 PAM)
CN(C)CCN=Cc1c(O)n(-c2ccc(S(=O)(=O)N3CCOCC3)cc2)c(=O)c2ccccc12	none
CCOc1ccc(CCNC(=O)CSCC(=O)Nc2ccc(OC)cc2)cc1OCC	none
Cc1cc(Cl)ccc1OCCCC(=O)OCC(=O)Nc1cccc(S(N)(=O)=O)c1	none
COC(=O)C1=C(C(=O)OC)[C@@H]2Nc3ccccc3[C@@]23C[C@@H](C(=O)OC)N(C(=O)c2ccc(Br)cc2)C3=N1	KCNH2 3.1 block -114.4
O=C1CCCCN1CCC(=O)N1CCCC(Nc2ccccc2)C1 (stereo not drawn)	none
O=C(Cn1c(NCCCO)nc2ccccc21)c1ccc([N+](=O)[O-])cc1	KCNH2 3.1 block -73
CCOc1ncccc1C(=O)OCC(=O)N1CCC(C)CC1	none (no result: TRPV1 agonist, TRPV1 PAM)
COc1ccc(Nc2nc(N3CCOCC3)nc(N3CCOCC3)n2)cc1	none
COc1ccc(CN2CCN(Cc3c[nH]c4ccccc34)CC2)c(OC)c1	KCNH2 3.1 block -102 (no result: TRPV1 agonist, TRPV1 PAM)
Cc1cc(C)n2c(=O)[nH]nc2c1	none (no result: TRPV1 agonist, TRPV1 PAM)
O=C(Nc1ccccc1)c1cc(-c2ccccc2Cl)no1	TRPV1 agonist 85
CCOc1ccccc1CN1CCC(CO)(CCOc2ccccc2)CC1	none
COc1ccccc1CNS(=O)(=O)c1cc(C(=O)N(C)Cc2cccnc2)c(Cl)cc1Cl	none (no result: TRPV1 agonist, TRPV1 PAM)
COc1ccc(CN2CCCC(C(=O)N(C)Cc3ccccc3)C2)cc1OC (stereo not drawn)	KCNH2 3.1 block -75
COc1ccc(NC2CCCN(C(=O)CCc3ccccc3F)C2)cc1 (stereo not drawn)	TRPV1 agonist 81
CC(C)C[C@H]1CN=C(Nc2ccccc2)N1CCC1CCCCC1	KCNH2 3.1 block inconclusive
Cc1cccc(CCNS(=O)(=O)c2ccc(S(=O)(=O)N3CCC(C)CC3)cc2)c1	KCNH2 3.1 block -78.8 (no result: TRPV1 agonist, TRPV1 PAM)
Brc1ccc(CN2CCSCC2)cc1	KCNH2 3.1 block -174
CC(Sc1ncnc2ccccc12)C(=O)Nc1ccc2c(c1)OCO2 (stereo not drawn)	none
CCNC(=O)CSc1nnc(CN2CCCCCC2=O)n1-c1ccccn1	none
COc1ccc(NC(=O)c2nc[nH]c2C(=O)N2CCC(C)CC2)cc1	none (no result: KCNH2 3.1 block, KCNH2 WT inh)
COc1ccc(S(=O)(=O)N2CCOCC2)cc1NC(=O)CCOc1ccc(C(C)(C)C)cc1	none
COc1cc(OC)cc(C(=O)N[C@H](C(=O)NC2CCCc3ccccc32)C(C)C)c1 (stereo partly drawn)	none (no result: TRPV1 agonist, TRPV1 PAM)
Fc1cccc(NC(=S)NCc2ccccn2)c1	none
O=C(N/N=C/c1ccc(Br)s1)c1ccccn1	TRPV1 agonist 87
CCNC(=O)N(C)C[C@H]1N[C@@](CC)(C(=O)OC)[C@H]2C(=O)N(Cc3ccccc3)C(=O)[C@@H]12	none (no result: TRPV1 agonist, TRPV1 PAM)
COc1ccc(C(=O)Nc2ccc(NC(=O)c3cccs3)cc2)cc1Cl	none (no result: KCNH2 WT inh)
COC(=O)[C@H]1[C@H]2C[C@@H]3c4[nH]c5cc(OC)ccc5c4CCN3C[C@H]2C[C@@H](OC(=O)/C=C/c2cc(OC)c(OC)c(OC)c2)[C@@H]1OC	KCNH2 3.1 block -72.8
O=C(c1ccc(-n2cccc2)cc1)N1CCN(Cc2ccccc2)CC1	KCNH2 3.1 block inconclusive, KCNH2 WT inh -72.7
CCOC(=O)C1(CCOc2ccccc2)CCN(Cc2ccc(OC)c(O)c2)CC1	KCNH2 3.1 block -111.6, TRPV1 PAM inconclusive, KCNH2 WT inh -76.9
CC[C@]12c3[nH]c4cc(-c5ccco5)ccc4c3CCN1C(=O)[C@@H](CC(=O)NCc1cccc(C(F)(F)F)c1)C[C@@H]2C(=O)N1CCN(C(=O)c2ccco2)CC1	none (no result: TRPV1 agonist, TRPV1 PAM)
CCOc1ccc(C(=O)NC(=S)Nc2ccc(N3CCC(C)CC3)cc2)cc1[N+](=O)[O-]	none
COc1ccc(NC(=O)c2cc(-c3ccccc3Cl)no2)cc1	TRPV1 agonist inconclusive
Cc1ccc(NC(=O)CN2C(=O)NC(C)(C3CC3)C2=O)cc1S(=O)(=O)N1CCCCC1 (stereo not drawn)	none
Cc1cccc(CN2C(=O)/C(=C\c3ccc(C(=O)NCCN4CCOCC4)cc3)Sc3ccccc32)c1	KCNH2 3.1 block -81.4
Cc1ccc(S(=O)(=O)N2CCN(CC(=O)Nc3ccc([N+](=O)[O-])cc3)CC2)cc1C	KCNH2 3.1 block -91.8, KCNH2 WT inh -75.9
CC(C)(C)S(=O)N1Cc2cn(Cc3ccccc3)c(=O)cc2[C@H]1CCO (stereo partly drawn)	none (no result: TRPV1 agonist, TRPV1 PAM)
Cc1ccccc1-n1nnnc1SCC(=O)NC1CC1	none (no result: TRPV1 agonist, TRPV1 PAM)
CN(Cc1ccccc1)S(=O)(=O)c1cccc2cccnc12	KCNH2 WT inh -76
CC(C)NC(=O)C1CCN(C2CCN(Cc3nc4ccccc4s3)CC2)CC1	KCNH2 3.1 block -118.1
O=C(N/N=C/c1ccc(Cl)cc1)c1n[nH]c2c1CCCC2	TRPV1 agonist inconclusive
CCOC(=O)C1(CCOc2ccccc2)CCN(Cc2ccc(O)c(OCC)c2)CC1	KCNH2 3.1 block -102.4, KCNH2 WT inh -117.7
COc1ccc(OCC(=O)N2CCCC(Nc3ccc(C)c(C)c3)C2)cc1 (stereo not drawn)	KCNH2 3.1 block -87 (no result: TRPV1 agonist, TRPV1 PAM)
c1ccc(CN(CC2=NCCN2)c2ccccc2)cc1	none
CN1CCC(Oc2ccccc2Sc2ccccc2)CC1	KCNH2 WT inh -71
CCn1c(/C=C/Nc2ccccc2)[n+](CC)c2cc(Cl)c(Cl)cc21	KCNH2 3.1 block -98, KCNH2 WT inh -132
COc1ccc(C(=O)Nc2ccc(NC(=O)c3cccs3)c(OC)c2)cc1Cl	KCNH2 3.1 block -82.8

Screening results as filed in PubChem BioAssay.
